Screening data from PubChem.
In the library only some 12% were active in any assay of this set; here they are far more common.
HP1b chromo inh = blocks HP1-beta chromodomain binding to methylated histone tails; AlphaScreen HP1-beta / biotin-H3K9me3 peptide binding; Potency, µM (highest dose often 114 µM), inactives show top-dose activity change, negative = inhibition, actives largely listed as inhibitors; actives 0.56% (n = 390,000); AID 540317; P83916; further: potency means the concentration at half of the fitted maximal effect; nearly all actives have a fitted effect of over 70% in size
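Compound inhibition of the preformed complex between 50 nM HP1-beta and 50 nM biotinylated H3K9me3 peptide was read by AlphaScreen. Buffer was PBS pH 7.4 with 0.01% Tween-20. Incubations ran 30 min at room temperature, with 10 ug/mL donor/acceptor beads.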
PI5P4K alpha inh = blocks human PI5P4K alpha kinase activity; P48426; actives 1.2% (n = 330,000); max response, %; AID 652105; PI5P4Kalpha enzyme, ADP-Glo luminescence, 60 min; stronger effect = lower value; active means max response of -50% or lower; inconclusive means between -30% and -50%; inactive means -30% or higher; further: value at the top dose of about 77 µM; on the % scale 0 is the no-effect control and ±100 the full control effect
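Controls without substrate or without enzyme flank wells where PI5P4Kalpha converts substrate using 5 microM ATP (final). Incubation lasts 60 minutes at room temperature; ADP formed is read by ADP-Glo luminescence.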
PLK1 PBD inh = PLK1 (human) polo-box domain binding inhibition; Plk1 PBD binding of FITC phosphopeptide, fluorescence polarization; Potency, µM, for the others: max response, negative = inhibition, actives largely listed as inhibitors; actives 2.8% (n = 360,000); AID 720504; further: potency means the concentration at half of the fitted maximal effect; series mostly up to about 57 µM; on the % scale 0 is the no-effect control and ±100 the full control effect; nearly all actives have a fitted effect of over 65% in size
JMJD2A Tudor = inhibitors of human JMJD2A Tudor domain; AlphaScreen JMJD2A-Tudor / H3K4me3 peptide binding; Potency, µM (top dose mostly 114 µM), without a hit: at the highest dose activity change, negative = inhibition, actives largely listed as inhibitors; actives 4.4% (n = 390,000); AID 504339; further: potency means the concentration at half of the fitted maximal effect; on the % scale 0 is the no-effect control and ±100 the full control effect; nearly all actives have a fitted effect of over 50% in size
BAZ2B block = BAZ2B (human) inhibition; Q9UIF8; AlphaScreen BAZ2B-H3K14Ac peptide displacement; Potency, µM (titrated, usually from 114 µM), for the others: top-dose activity change, negative = inhibition, usual class: inhibitors; actives 4.4% (n = 360,000); AID 504333; further: potency means the concentration at half of the fitted maximal effect; on the % scale 0 is the no-effect control and ±100 the full control effect; nearly all actives have a fitted effect of over 60% in size
Target sequence (Q9UIF8 whole entry, looked up): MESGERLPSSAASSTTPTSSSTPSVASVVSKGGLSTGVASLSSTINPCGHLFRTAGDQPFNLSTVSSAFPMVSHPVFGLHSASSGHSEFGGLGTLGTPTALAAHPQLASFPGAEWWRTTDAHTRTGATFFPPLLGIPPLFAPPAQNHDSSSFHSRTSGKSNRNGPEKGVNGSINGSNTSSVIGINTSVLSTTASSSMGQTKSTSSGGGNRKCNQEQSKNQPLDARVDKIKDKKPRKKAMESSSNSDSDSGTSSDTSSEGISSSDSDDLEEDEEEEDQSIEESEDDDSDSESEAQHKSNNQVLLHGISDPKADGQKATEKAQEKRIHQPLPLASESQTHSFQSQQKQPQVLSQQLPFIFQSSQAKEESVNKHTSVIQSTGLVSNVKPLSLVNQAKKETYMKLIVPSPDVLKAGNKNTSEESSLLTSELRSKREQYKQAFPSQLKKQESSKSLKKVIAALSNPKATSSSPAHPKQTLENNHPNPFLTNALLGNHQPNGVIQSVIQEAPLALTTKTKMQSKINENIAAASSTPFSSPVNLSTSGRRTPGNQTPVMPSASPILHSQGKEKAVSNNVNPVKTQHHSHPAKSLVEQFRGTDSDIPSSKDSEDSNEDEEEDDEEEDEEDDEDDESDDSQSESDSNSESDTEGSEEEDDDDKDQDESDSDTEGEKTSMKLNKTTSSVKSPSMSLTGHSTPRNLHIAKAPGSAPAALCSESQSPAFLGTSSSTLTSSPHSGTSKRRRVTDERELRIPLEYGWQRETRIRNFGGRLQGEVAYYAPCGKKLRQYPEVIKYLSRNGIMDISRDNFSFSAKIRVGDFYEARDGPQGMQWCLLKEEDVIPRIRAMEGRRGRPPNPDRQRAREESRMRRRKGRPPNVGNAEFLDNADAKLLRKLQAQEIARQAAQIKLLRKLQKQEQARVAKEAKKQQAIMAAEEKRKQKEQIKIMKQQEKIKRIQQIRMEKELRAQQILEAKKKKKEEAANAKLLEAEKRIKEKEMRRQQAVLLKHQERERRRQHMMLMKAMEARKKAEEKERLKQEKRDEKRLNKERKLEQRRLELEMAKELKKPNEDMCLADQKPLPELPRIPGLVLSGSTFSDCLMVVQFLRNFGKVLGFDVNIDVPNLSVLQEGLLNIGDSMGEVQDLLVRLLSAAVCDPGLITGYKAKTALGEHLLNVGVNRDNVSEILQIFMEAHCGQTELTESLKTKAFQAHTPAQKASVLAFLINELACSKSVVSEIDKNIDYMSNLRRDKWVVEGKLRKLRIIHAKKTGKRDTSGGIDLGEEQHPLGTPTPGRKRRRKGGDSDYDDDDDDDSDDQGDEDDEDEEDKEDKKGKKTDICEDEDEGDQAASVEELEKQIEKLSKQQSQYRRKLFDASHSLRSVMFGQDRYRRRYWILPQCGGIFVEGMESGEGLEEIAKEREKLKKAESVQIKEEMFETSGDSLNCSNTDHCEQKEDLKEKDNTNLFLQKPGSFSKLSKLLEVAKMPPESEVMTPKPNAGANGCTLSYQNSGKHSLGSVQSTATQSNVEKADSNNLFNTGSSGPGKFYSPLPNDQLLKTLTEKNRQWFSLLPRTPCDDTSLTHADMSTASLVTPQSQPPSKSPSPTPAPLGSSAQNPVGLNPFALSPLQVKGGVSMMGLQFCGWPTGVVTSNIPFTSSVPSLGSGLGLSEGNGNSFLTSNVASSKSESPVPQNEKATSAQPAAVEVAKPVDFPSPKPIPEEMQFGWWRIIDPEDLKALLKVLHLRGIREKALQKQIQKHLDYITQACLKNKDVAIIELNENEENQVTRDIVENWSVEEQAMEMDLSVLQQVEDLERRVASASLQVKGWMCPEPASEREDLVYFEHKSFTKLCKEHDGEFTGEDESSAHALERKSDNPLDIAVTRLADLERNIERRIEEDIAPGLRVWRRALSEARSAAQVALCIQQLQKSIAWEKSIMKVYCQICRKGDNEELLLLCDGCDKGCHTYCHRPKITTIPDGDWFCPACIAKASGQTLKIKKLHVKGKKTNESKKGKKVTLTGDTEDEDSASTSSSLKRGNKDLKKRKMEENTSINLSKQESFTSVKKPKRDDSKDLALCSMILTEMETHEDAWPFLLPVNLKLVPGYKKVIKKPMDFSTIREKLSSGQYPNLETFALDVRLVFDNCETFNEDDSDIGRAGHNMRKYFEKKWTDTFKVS
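AlphaScreen luminescence quantifies BAZ2B engagement of H3K14Ac peptide; the protein and biotinylated peptide are both at 50 nM final, buffer PBS pH 7.4 with 0.01% Tween-20, all steps at room temperature.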
G9a block = inhibitors of human histone lysine methyltransferase G9a | G9a H3K9 monomethylation, AlphaScreen, 2 h | actives 8.8% (n = 350,000) | Potency, µM (titrated, usually from 102 µM), inactives show at the highest dose activity, negative = inhibition, most hits filed as inhibitors; further: potency means the concentration at half of the fitted maximal effect; on the % scale 0 is the no-effect control and ±100 the full control effect; nearly all actives have a fitted effect of over 75% in size
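G9a (20 nM) was preincubated 15 min with compound, then reacted 2 h at room temperature with 500 nM biotin-H3K9 peptide and 20 µM SAM. Monomethyl-H3K9 detected by AlphaScreen using anti-H3K9me1 antibody.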
* = called active by the depositor; ? = inconclusive; nt = no result given; [ ] = dose if it differs, or a comment. Unless noted, the call rests on the fitted dose curve; in most records, active means well fitted curve in the direction sought with a large enough effect; inconclusive means small, poorly fitted or top-dose-only effect, or another doubt; inactive means no such curve, though single readings can be large; an effect the other way counts as inactive or inconclusive.

SMILES	HP1b chromo inh	PI5P4K alpha inh	PLK1 PBD inh	JMJD2A Tudor	BAZ2B block	G9a block
CN1CCN(CCCN2c3ccccc3Sc3ccccc32)CC1	nt	nt	nt	nt	nt	28µM*
O=C(NNC(=O)C1CC1)c1cc(Br)c(Br)s1	17%	-1	1%	-16%	nt	nt
CC(C)(C)c1ccc(/C=N/Nc2cccc(C(=O)O)c2)cc1	15%	-2	?	-33%	-24%	28µM*
COc1ccc(C(=O)NC(=S)Nc2ccc(CN3CCOCC3)cc2)cc1	-6%	-7	0%	-12%	-34%	45µM*
CCN(CC)C(=O)CSc1nc2c(c(=O)n(C)c(=O)n2C)n1Cc1ccccc1	36%	nt	nt	-3%	-17%	0%[59 µM]
COc1ccc(-c2noc(N3CCN(c4cccc(C)c4C)CC3)n2)cc1OC	6%	nt	nt	-18%	-1%	-1%[59 µM]
COc1cc(C(=O)NCCNC(=O)c2ccco2)cc(OC)c1OC	?	?	27µM*	?	nt	nt
C=CCn1c(-c2ccco2)n[nH]c1=S	38%	1	-13%	10µM*	-5%	?
O=C(Nc1ccc(N2CCOCC2)cc1)c1ccccc1SCC(=O)N1CCCC1	12%	-24	-28%	-19%	-7%	7.1µM*
CC(C)=Cc1oc2ccc([N+](=O)[O-])cc2c1N1CC(C)OC(C)C1 (stereo not drawn)	?	-5	-3%	-12%	63µM*	14µM*
CCOC1=C2[C@@H](CN(S(=O)(=O)c3ccc(C)cc3)[C@H]2c2ccccc2Cl)[C@H]2C(=O)N(C)C(=O)[C@H]2C1	nt	-7	1%	nt	nt	nt
CSc1nc(O)c(C(c2ccccc2)c2c(O)nc(SC)[nH]c2=O)c(=O)[nH]1	53%	-53*	-22%	-3%	5%	?
CCCCn1c(=O)[nH]c(=O)c2c1nc(-c1ccc(-c3ccccc3Br)o1)n2CCOC	5%	?	-23%	-30%	-7%	16µM*
Cc1nn2cnnc2c(C)c1Cc1c(F)cccc1Cl	20%	-5	3%	-6%	-1%	21%
CSc1ccc(-c2sc(Nc3ccccc3)n[n+]2-c2ccc(F)cc2)cc1	-7%	?	30µM*	56µM*	?	50µM*
O=C(NC1CCCCCC1)C1CCN(C(=O)N2CCOc3ccc(Cl)cc32)CC1	-9%	nt	nt	?	?	7.9µM*
COc1cc(C#Cc2c(-c3cncn3C)n(C)c3ccc(-c4ccc5cc[nH]c5c4)cc23)cc(OC)c1	7%	6	4%	?	nt	nt
Cc1ccc(C(=O)N/C(=C/c2ccccc2F)C(=O)NCCCn2ccnc2)cc1	5%	-2	27µM*	-14%	-33%	9%
Cc1ccc(C(=O)NCC(c2ccco2)N2CCc3ccccc32)cc1C (stereo not drawn)	-7%	1	-6%	?	?	5%[0.501 µM]
Cc1cc(=O)c(C(=O)O)cn1Nc1ccc(Cl)cc1	40%	1	-12%	-27%	-10%	?
COc1ccccc1CNC(=O)CCNC(=O)Cn1cnc2ccccc2c1=O	41%	6	-1%	1%	7%	-1%[2.33 µM]
CCCCCCn1c(SCC(C)C)nc2c1c(=O)[nH]c(=O)n2C	24%	-4	-8%	-4%	-2%	?
CCCc1ccc(OCC(=O)Nc2sc3c(c2C(=O)OCC)CCC(C(C)(C)C)C3)cc1 (stereo not drawn)	21%	nt	nt	-9%	-15%	-44%[59 µM]
COc1ccc(OC)c(C(=O)NC(CC(N)=O)c2ccc(N3CCN(c4ccc(F)cc4)CC3)c([N+](=O)[O-])c2)c1 (stereo not drawn)	?	-4	30µM*	?	-26%	?
COc1ccc(-c2noc(N3CCC(C(=O)N(C)c4ccccc4)CC3)n2)cc1	16%	-3	-4%	-11%	-1%	7%
SMILES	HP1b chromo inh	PI5P4K alpha inh	PLK1 PBD inh	JMJD2A Tudor	BAZ2B block	G9a block
COc1ccc(C=C2OC(=O)C(C(C)=O)=C2O)cc1	nt	-54*	-11%	nt	nt	nt
CC(=O)Nc1ccc(S(=O)(=O)Nc2ccc3c(c2)n(C)c(=O)n3C)c(C)c1	-4%	-3	-7%	-12%	50µM*	14%
CC1CCCN(C(=O)C2CCN(CC3CC=CCC3)CC2)C1 (stereo not drawn)	?	-5	-7%	8.9µM*	7%	?
CCC(=C(c1ccc(OC)cc1)c1ccc(OC)cc1)c1cn(CC(O)CN(CCO)CCO)c2ccccc12 (stereo not drawn)	-6%	32	-6%	45µM*	35µM*	40µM*
C(=N\n1cnnc1)/c1cccc(Oc2ccccc2)c1	1%	0	-1%	-8%	-10%	13%[59 µM]
Cc1cc(C)nc(N/N=C/c2ccccc2OCc2cccc(Br)c2)n1	-2%	17	0%	-36%	-10%	14%[59 µM]
COc1ccc(NC(C)C(=O)N2CCN(Cc3ccccc3)CC2)cc1 (stereo not drawn)	30%	1	1%	-14%	-11%	?
Cc1ccc(-c2cc(-c3ccc(Cl)cc3)c(C#N)c(N)n2)o1	-6%	-93*	21µM*	79µM*	56µM*	5.6µM*
Cc1ccc(S(=O)(=O)NN=C2C(=O)C3CCC2C3Cl)cc1 (stereo not drawn)	49%	7	-4%	?	nt	nt
Cc1ccc(S(=O)(=O)NCC(=O)Nc2cccnc2)cc1C	11%	-6	-2%	-3%	nt	nt
CNC(=S)Nc1ccc(C)cc1	1%	-2	-19%	-10%	-19%	14%
Brc1ccc(-c2nc3ccccc3s2)s1	161%	42	-11%	41%	20%	47%[59 µM]
COCC(=O)Nc1cc(C)cn(Cc2c(F)cccc2Cl)c1=O	17%	?	3.4µM*	?	-25%	7%
CC[C@]12c3[nH]c4ccc(Cl)cc4c3CCN1C(=O)[C@@H](CC(=O)NCCCn1ccnc1)C[C@@H]2C(=O)N1CCN(C(=O)C2CC2)CC1	58%	3	-1%	-12%	nt	nt
COc1ccccc1N1CCN(C2CCN(S(=O)(=O)c3ccc4ccccc4c3)CC2)CC1	?	1	3%	?	?	45µM*
Cc1ccc2c(=O)c(C(=O)c3ccc(F)cc3)cn(CC(=O)NCc3ccco3)c2n1	-3%	?	-15%	?	50µM*	50µM*
COc1ccc(NC(=S)NC(=O)c2csnn2)cc1	25%	-10	3%	-9%	-27%	32µM*
O=C(Cc1c[nH]c2ccccc12)NCc1ccc(Cl)cc1Cl	-22%	3	30µM*	?	-37%	1%[59 µM]
CCCSc1ncc(Cl)c(C(=O)Nc2c(C(=O)Nc3ccc(OC)cc3)oc3ccccc23)n1	31%	nt	nt	-7%	1%	-4%[59 µM]
Cc1cc2cc(CNC(=O)c3ccc(Br)o3)ccc2n1C	-24%	?	-18%	56µM*	35µM*	-110%[59 µM]
CCC(C(=O)O)N1C(=O)/C(=C/C(C)=C/c2ccccc2)SC1=S (stereo not drawn)	?	-2	24µM*	?	?	?
Clc1ccc(OCc2nnc(SCCN3CCCCC3)n2Cc2ccco2)cc1	13%	-4	-13%	?	89µM*	?
